TGFb SMAD3 inh = blocks TGF-b signaling; Potency, µM (series often up to 46.1 µM), hits mostly inhibitors; AID 588855; HepG2 CAGA-GFP TGF-b/SMAD3 reporter, GFP fluorescence, 18 h; TGF-beta stimulated, 500 pg/mL final; actives 1.2% (n = 410,000); also: nearly all actives have a fitted effect of over 65% in size
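Read-out: total well GFP (ex488/em500-530) summed from mean per-cell fluorescence. Cells: HEPG2 CAGA-GFP, 1% FBS DMEM, 18 h at 37 degrees C with 500 pg/mL final TGF-beta. Unstimulated wells served as the full-inhibition control; stimulated DMSO wells = 0%.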
Nrf2 block = Nrf2 pathway inhibition | actives 2.1% (n = 360,000) | A549 ARE-Fluc reporter, luciferase luminescence, 18-24 h | Potency, µM (doses to about 46 µM), usual class: inhibitors; also: nearly all actives have a fitted effect of over 60% in size
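Reporter: ARE-Fluc in A549. Exposure: 18-24 h, 37 °C, 5% CO2, 5% FBS OPTI-MEM. Readouts: fluorescent cytotoxicity (CellTiter-Fluor), then luminescent Nrf2 signal after BugLite.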
A549 tox-1 = A549 cytotoxicity, counter-screen for Nrf2 inhibitors | A549 ARE-Fluc cells, CellTiter-Fluor viability, 18-24 h | Potency, µM (highest dose often 46 µM), usual class: inhibitors | actives 0.16% (n = 390,000)
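A549 ARE-Fluc cells in 5% FBS OPTI-MEM, 5000 cells/well, rested 2 h then exposed to compounds in concentration-response for 18-24 h at 37 °C. Viability by CellTiter-Fluor fluorescence (Ex 405/Em 525) after 30 min; luciferase luminescence (BugLite, 15 min, RT) read afterwards.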
HepG2 tox = counter-screen for TGF-b inhibitors: cytotoxicity in HepG2 cells. HepG2 CAGA-GFP viability, ATP luminescence, 18 h. Potency, µM (doses to about 46.1 µM), hits mostly cytotoxic. actives 0.76% (n = 410,000)
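CellTiter-Glo luminescence gave cytotoxicity after 18 hours at 37 degrees C. The cells were HepG2 CAGA-GFP in 1% FBS DMEM, stimulated with 500 pg/mL TGF-beta after compound addition. %Activity was normalised to no-cell wells (complete cell-killing) and DMSO (no toxicity), and curves were fitted and classified.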
Nrf2 ARE act = Nrf2 pathway activation; AREc32 ARE-luciferase reporter (MCF7-derived line), luminescence, 24 h; Potency, µM (series often up to 46.1 µM), most hits filed as activators; actives 0.31% (n = 410,000); also: nearly all actives have a fitted effect of over 65% in size
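ARE activation measured as luciferase luminescence (Steady-Glo, 30 min RT) in AREc32_Fluc cells after 24 hr compound exposure at 37 deg C, 5% CO2; cells seeded overnight at 1000/well in OPTI-MEM, 5% FBS.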
FLuc enzyme inh = firefly luciferase inhibition, Nrf2 hit validation; purified firefly luciferase, luminescence inhibition; actives 4% (n = 1,400); Potency, µM (top dose mostly 57.5 µM), usual class: inhibitors; shares compounds with Nrf2 block; also: nearly all actives have a fitted effect of over 65% in size
Target sequence (P08659 whole entry, looked up): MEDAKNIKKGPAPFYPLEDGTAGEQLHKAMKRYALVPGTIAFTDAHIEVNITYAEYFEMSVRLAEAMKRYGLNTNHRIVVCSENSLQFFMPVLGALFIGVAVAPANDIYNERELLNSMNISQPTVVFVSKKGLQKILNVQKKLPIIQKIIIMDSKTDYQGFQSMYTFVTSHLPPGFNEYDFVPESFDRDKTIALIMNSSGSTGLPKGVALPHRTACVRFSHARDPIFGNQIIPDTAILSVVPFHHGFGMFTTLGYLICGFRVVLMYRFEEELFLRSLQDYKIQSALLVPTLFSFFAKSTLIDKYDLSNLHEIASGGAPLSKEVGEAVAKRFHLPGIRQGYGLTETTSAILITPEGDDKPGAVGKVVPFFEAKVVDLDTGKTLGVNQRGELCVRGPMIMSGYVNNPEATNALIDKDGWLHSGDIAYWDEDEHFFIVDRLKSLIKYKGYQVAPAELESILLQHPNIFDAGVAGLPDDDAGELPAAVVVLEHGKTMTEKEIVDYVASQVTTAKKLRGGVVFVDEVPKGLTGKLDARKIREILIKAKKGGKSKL
A549 tox-2 = counter-screen for Nrf2 inhibitors: cytotoxicity in A549 ARE cells; shares compounds with Nrf2 block; A549 ARE-Fluc cells, cytotoxicity counterscreen; Potency, µM (titrated, usually from 46.1 µM), actives largely listed as inhibitors; actives 2% (n = 1,400); AID 720523;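 also: cells exposed to compounds for 18 to 24 hours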
Nrf2 ARE inh = reduces Nrf2 ARE reporter signal in A549 cells; AID 720524; Potency, µM (top dose mostly 46.1 µM), actives largely listed as inhibitors; A549 ARE-firefly luciferase reporter, luminescence; shares compounds with Nrf2 block; actives 74% (n = 1,400); also: nearly all actives have a fitted effect of over 65% in size
Numbers stand for hits; - = inactive; ? = inconclusive; . = not tested or not shown; [ ] = another dose, or the depositor's remark. A selection: hits, their analogues and other compounds. The true share with any hit is near 3.6%. Calls follow the shape of the dose curve; as a rule, active = well fitted curve in the direction sought with a large enough effect; inconclusive = small, poorly fitted or top-dose-only effect, or another doubt; inactive = no such curve, though single readings can be large; an effect the other way counts as inactive or inconclusive.

SMILES	TGFb SMAD3 inh	Nrf2 block	A549 tox-1	HepG2 tox	Nrf2 ARE act	FLuc enzyme inh	A549 tox-2	Nrf2 ARE inh
Cn1ncc(=S)[nH]c1=S	-	-	-	-	-	.	.	.
CCN(CC)S(=O)(=O)c1cc(NC(=O)C(=O)c2c(-c3ccccc3)cc3ccccn23)ccc1C	-	5.2µM	.	-	-	-	-	?
CC(Sc1nnc(Cc2cccs2)n1C1CCCCC1)C(=O)N1CCc2ccccc21 (centres undefined)	-	?	-	-	-	.	.	.
C[C@]12C=CC(=O)C=C1CC[C@@H]1C2[C@@H](O)C[C@@]2(C)C1CC[C@]2(O)C(=O)COC(=O)CCC(=O)O (some centres undefined)	-	0.13µM	-	-	-	-	-	?
CC1(C)C(=O)Nc2ccccc2N1C(=O)CSc1nnc2c(Cl)cc(Cl)cn12	-	-	-	-	-	.	.	.
Cc1ccc(/C=N/Nc2nc(Cl)c(Cl)cc2Cl)s1	-	?	-	-	-	.	.	.
CC(=O)O[C@@H]1[C@@H](O)CN[C@@H]1Cc1ccccc1	?	0.23µM	?	-	.	-	?	0.33µM
Cc1cc(NC(=O)c2cc([N+](=O)[O-])cc([N+](=O)[O-])c2)n(-c2ccccc2)n1	?	-	-	-	-	.	.	.
Brc1ccccc1-c1nnc2sc(Cc3ccccc3)nn12	-	-	?	-	-	.	.	.
CCCCNC(=O)c1[nH]c2ccccc2c1Sc1ccc(C)cc1	-	-	-	-	-	.	.	.
CNc1cccnc1C=NNC(N)=S	?	0.58µM	?	-	-	-	-	1.5µM
Oc1ccc(Br)cc1-c1cc(-c2ccccc2Cl)[nH]n1	-	-	-	-	-	.	.	.
CN(C(=O)CS(=O)(=O)c1cn(CC(=O)N2CCCCC2)c2ccccc12)c1ccccc1	-	-	-	-	-	.	.	.
CC(=O)OCn1ncc(N2CCOCC2)c(Br)c1=O	-	-	-	-	-	.	.	.
Cc1c(C(=O)OCC(=O)N(C)C2CCS(=O)(=O)C2)oc2ccc(Br)cc12 (centres undefined)	-	-	-	-	-	.	.	.
CCCCOc1cccc(C(=O)Nc2ccc3oc(-c4cccnc4)nc3c2)c1	-	6.5µM	-	-	-	-	-	7.3µM
O=C(Nc1cccc(Cl)c1)C1CCN(c2nc3ccccc3nc2C(F)(F)F)CC1	-	?	?	-	-	.	.	.
Cc1ccsc1-c1nc(CSCC(=O)N2CCN(c3ccccc3)CC2)c(C)o1	?	?	-	-	-	.	.	.
N#Cc1ccsc1NC(=O)COC(=O)CCS(=O)(=O)c1ccccc1	-	-	-	-	-	.	.	.
O=C(CCCc1nc(-c2ccccc2Cl)no1)NC1CCCC1	-	1.2µM	-	-	-	?	-	4.6µM
Cc1cc2ccccc2c[n+]1C1CCCCC1	?	.	.	-	.	-	-	1.3µM
COc1cc(C(=O)NCc2cccnc2)ccc1OCC(=O)Nc1cccc(C(F)(F)F)c1	-	6.5µM	-	-	-	-	-	16µM
